For orientation: Inhibition means the relative decrease from the control value, in per cent. Low readings indicate a weak effect, high ones a strong effect.

SMILES strings stand for the structures.

This test relates to Plasmodium falciparum. Nature of the test: GSK_TCMDC: Inhibition of Plasmodium falciparum 3D7 in whole red blood cells, using parasite LDH activity as an index of growth. Test compounds present at 2uM. It is filed as functional.
`COc1cccc(Nc2nc(C)cc(NC3CCCC3)n2)c1`: the Inhibition stood at 100%.
With `CC(=O)Nc1ccc(CN2CCCN(c3cc(NC(=O)c4cccc(C)c4)ccn3)CC2)cc1.O=C(O)C(F)(F)F`, the Inhibition turned out to be 92%.
For the compound `O=C(NCCc1ccc(Cl)c(Cl)c1)[C@@H]1CCCN1C(=O)c1ccc(O)c(-c2ccc(Cl)c(Cl)c2)c1`, the Inhibition amounted to 99%.
The compound `Cl.O=C(c1cccc(COc2ccc3c(c2)CCN(C2CCCC2)CC3)c1)N1CCN(c2ccncc2)CC1` gave an Inhibition of 100%.
Take `CCCNCc1ccc(-c2ccc(CN(Cc3ccc4c(c3)OCO4)C(=O)[C@H]3CCCO3)cc2)nc1.O=C(O)C(F)(F)F`: the Inhibition is on record as 90%.
The result for `CN1CCCc2ccc(NC(=O)c3cnc(-c4ccccc4)cn3)cc21` reads 87%; that for `O=C(O)C(F)(F)F.O=C1OC2(CN1CC1CCN(Cc3ccc(-n4ccnc4)cc3)C1)c1ccccc1-c1ccccc12` (stereo not given), 96%; that for `O=c1cc(NCC2(CNCc3cn(Cc4ccccc4)c4ccccc34)CCCCC2)[nH]c2ccccc12`, 100%.
The result for `Cc1cccc(C(=O)Nc2ccnc(N(C)CCCN(C)Cc3cccc(C#N)c3)c2)c1.O=C(O)C(F)(F)F` reads 92%.
For `Cc1ccc(S(=O)(=O)N2CCCN(C(=O)c3cc(-c4ccccc4)[nH]n3)CC2)cc1`, the Inhibition is on record as 96%.
The value for `Nc1cc2c(C3CCN(CC4CCN(C(=O)/C=C/c5ccc(Cl)c(Cl)c5)CC4)CC3)c[nH]c2cn1` was 100%; that for `COc1ccc(CNC(=O)c2cnc3c(O)cccc3c2Nc2cccc(NC(=O)c3ccc(Cl)c(Cl)c3)c2)cc1.O=C(O)C(F)(F)F` was 96%; that for `COCCOc1ccc(C(F)(F)F)cc1NC(=O)Cc1c(F)cccc1Cl` was 88%.
Compound `CCCCOc1cc(C)nc2ccc(NC(=O)COCC(=O)Nc3ccc4nc(C)cc(OCCCC)c4c3)cc12` had an Inhibition of 90%.
`CN(C)CCOc1ccc2c(c1)OC(C)(C)C=C2c1cccc2ccccc12.Cl`: the Inhibition is given as 95%.
Take `O=C(O)C(=O)O.Oc1ccccc1CN1CCN(C(c2ccccc2)c2ccccc2)CC1`: the Inhibition was found to be 98%.
The compound `Cc1cccc(C(=O)N2CCN(Cc3cccc(NC(=O)c4cccs4)c3)CC2)c1.O=C(O)C(F)(F)F` displayed an Inhibition of 95%.
`CCCN(CCC)S(=O)(=O)c1ccc(C(=O)Nc2nc3ccc(-c4cc(=O)[nH]c(Nc5ccccc5Cl)n4)cc3[nH]2)cc1` registered an Inhibition of 100%.
For the compound `CC(C)NCc1cccc(-c2ccc(-c3nc4ccccc4[nH]3)cc2)c1.O=C(O)C(F)(F)F`, the Inhibition is 100%.
As for `CCOc1ccc2ccccc2c1CNCCCCCCNCc1c(OCC)ccc2ccccc12.CS(=O)(=O)O`, the Inhibition is listed as 100%.
Regarding `COc1cc(C(C)C)nc2ccc(NC(=O)c3ccc(C(=O)Nc4ccc5nc(C(C)C)cc(OC)c5c4)cc3)cc12`, the Inhibition turned out to be 95%.
`Cc1ccc(-c2cc(C(=O)Nc3ccc(S(=O)(=O)N4CCCCC4C)cc3)n[nH]2)c(O)c1` (stereo not given) returned an Inhibition of 100%.
The value for `COc1ccc(Nc2nccc(NCCNC(=O)Nc3ccccc3F)n2)cc1` was 85%; that for `Cl.N#Cc1ccc(-c2ccc(C(=O)Nc3ccc4c(c3)CCN(C3CCC3)CC4)nc2)cn1` was 85%.
The result for `c1cc(CNC2Cc3ccc(-c4cccs4)cc3C2)cc(-n2ccnc2)c1` (stereo not given) reads 100%; that for `CN(CCCCCNC(=O)/C=C/c1ccc(Cl)c(Cl)c1)CCCCc1c[nH]c2ccccc12`, 90%; that for `O=C(/C=C/c1ccc(-c2nc3cc(F)c(F)cc3[nH]2)cc1)NCc1ccc(Cl)c(Cl)c1`, 100%.
For `O=C(/C=C/c1ccc(Cl)c(Cl)c1)NCCCCCCN1CCN(C(=O)Nc2ccc(OC(F)F)cc2)CC1`, the Inhibition amounted to 91%.
For `O=C(Nc1cccc(-c2ccc(-c3nc4cc(C(F)(F)F)ccc4[nH]3)cc2)c1)Nc1ccc(Cl)c(Cl)c1`, the Inhibition was 100%.
`O=C(Nc1ccc(CN2CCOCC2)cc1)c1ccc(-c2ccc(Br)cc2)o1` registered an Inhibition of 92%.
In turn, `Cc1c(Cl)cccc1S(=O)(=O)N1CCCCC(c2ccc(C(F)(F)F)cc2)=N1` registered an Inhibition of 86%.
In the case of `COc1ccc(-c2c(-c3ccc(OCc4ccccc4)cc3O)n[nH]c2C(F)(F)F)cc1`, the Inhibition is listed as 93%.
The value for `CNC(=O)c1nc(-c2ccccc2)[nH]c1NC(C)=O` was 100%.
`CCC(CC(C)C(=O)O)=C(c1ccccc1)c1ccccc1` (stereo not given): the Inhibition came out at 98%.
The compound `CC(C)CCN1CCCN(Cc2ccc(C(=O)NCc3ccc(Cl)cc3)cc2)CC1.O=C(O)C(F)(F)F` gave an Inhibition of 84%.
With `CN1CCN(CCCN(Cc2ccc(-c3cccc(CNCc4ccc5c(c4)OCO5)c3)cc2)C(=O)NCCc2ccccc2)CC1.O=C(O)C(F)(F)F`, the Inhibition is recorded as 98%.
The compound `Cc1ccc(-c2nc(N3CCN(C(=O)c4ccco4)CC3)c3ccccc3n2)cc1` gave an Inhibition of 90%.
The compound `N#Cc1cccc(NC(=O)Nc2ccc3c(c2)CN(Cc2c[nH]c4ncccc24)C3)c1` displayed an Inhibition of 99%.
The compound `COc1cc2nc(Nc3ccc4c(ccn4Cc4ccccc4)c3)nc(Nc3ccc4c(ccn4Cc4ccccc4)c3)c2cc1OC` had an Inhibition of 89%.
Compound `COc1cccc(C(=O)NC(NC(=S)Nc2ccc(OC)cc2[N+](=O)[O-])C(Cl)(Cl)Cl)c1` (stereo not given) came in with an Inhibition of 99%.

(Values after ChEMBL document CHEMBL1157539, “Thousands of chemical starting points for antimalarial lead identification” (Nature, 2010).)
